Measurements as given in the supplement of paper PMC6555819.

Assays:
Test in all cases: PBM binding z-score (relative to random genomic background probes); higher = stronger binding; sequences stand for … in GC…GCGATTGACAGCGTAGAATGAAGG
[1] = tested on: FXR:RXRa (NR concentration 270 nM, RXRa partner concentration 90 nM)
Summary of the method: (§1)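 Antibodies against each partner of ligand-free nuclear receptor dimers (one per run) detected binding on custom Agilent 4×180K protein-binding microarrays after 1 h incubation. The double-stranded probes had 34-nt variable regions carrying direct-repeat seeds, single-nucleotide variants, half-site ablations and random human genomic background sequences. Binding z-scores, from regression-normalized fluorescence, use the random background probes as reference.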

[2] = tested on: LXRa:RXRa (NR concentration 270 nM, RXRa partner concentration 90 nM)
Summary of the method: as §1

[3] = tested on: LXRa homodimer (NR concentration 270 nM)
Summary of the method: as §1

[4] = tested on: LXRb:RXRa (NR concentration 270 nM, RXRa partner concentration 90 nM)
Summary of the method: as §1

[5] = tested on: LXRb homodimer (NR concentration 270 nM)
Summary of the method: as §1

[6] = tested on: PPARa:RXRa (NR concentration 270 nM, RXRa partner concentration 90 nM)
Summary of the method: as §1

[7] = tested on: PPARg:RXRa (NR concentration 180 nM, RXRa partner concentration 90 nM)
Summary of the method: as §1

[8] = tested on: PPARg:RXRa 270nM:90nM, anti-RXR (NR concentration 270 nM, RXRa partner concentration 90 nM)
Summary of the method: as §1

[9] = tested on: PPARg:RXRa 30nM:10nM, anti-RXR (NR concentration 30 nM, RXRa partner concentration 10 nM)
Summary of the method: as §1

[10] = tested on: PPARg:RXRa 90nM:30nM, anti-RXR (NR concentration 90 nM, RXRa partner concentration 30 nM)
Summary of the method: as §1

[11] = tested on: PPARg:RXRa DBDmut IVT, anti-RXR (DBD mutation: RXRa K156A/R161A, NR concentration 270 nM, RXRa partner concentration 90 nM)
Summary of the method: as §1

[12] = tested on: PPARg:RXRa IVT, anti-PPARg (NR concentration 270 nM, RXRa partner concentration 90 nM)
Summary of the method: as §1

[13] = tested on: PPARg DBDmut:RXRa IVT, anti-PPARg (DBD mutation: PPARg1 K132A/R137A, NR concentration 270 nM, RXRa partner concentration 90 nM)
Summary of the method: as §1

[14] = tested on: PPARg DBDmut IVT, anti-PPARg (DBD mutation: PPARg1 K132A/R137A, NR concentration 270 nM)
Summary of the method: as §1

[15] = tested on: PPARg homodimer (NR concentration 180 nM)
Summary of the method: as §1

[16] = tested on: PXR:RXRa (NR concentration 270 nM, RXRa partner concentration 90 nM)
Summary of the method: as §1

[17] = tested on: PXR homodimer (NR concentration 270 nM)
Summary of the method: as §1

[18] = tested on: RARa:RXR (NR concentration 270 nM, RXRa partner concentration 90 nM)
Summary of the method: as §1

[19] = tested on: RARa homodimer (NR concentration 270 nM)
Summary of the method: as §1

[20] = tested on: RARb:RXRa (NR concentration 270 nM, RXRa partner concentration 90 nM)
Summary of the method: as §1

| Sequence | PBM binding z-score [1] | PBM binding z-score [2] | PBM binding z-score [3] | PBM binding z-score [4] | PBM binding z-score [5] | PBM binding z-score [6] | PBM binding z-score [7] | PBM binding z-score [8] | PBM binding z-score [9] | PBM binding z-score [10] | PBM binding z-score [11] | PBM binding z-score [12] | PBM binding z-score [13] | PBM binding z-score [14] | PBM binding z-score [15] | PBM binding z-score [16] | PBM binding z-score [17] | PBM binding z-score [18] | PBM binding z-score [19] | PBM binding z-score [20] |
| --- | --- | --- | --- | --- | --- | --- | --- | --- | --- | --- | --- | --- | --- | --- | --- | --- | --- | --- | --- | --- |
| AGAAGGAGGGCACGCTGAGTTGATAGCAGAGTAG | 0.55 | 0.52 | -0.359 | 0.551 | 0.0256 | 1.83 | 1.89 | 1.81 | 0.436 | 1.01 | 4.39 | 4.02 | 0.794 | 0.398 | 0.378 | 1.16 | 0.294 | 0.766 | -0.141 | 2.32 |
| TCTTGTAGATCAATAGAGGTAAAGAAAGTGCGCT | 0.355 | 0.562 | -0.497 | 0.281 | -0.231 | 0.706 | -0.0447 | 1.14 | 2.57 | 1.62 | 1.51 | 0.822 | 0.0443 | 0.312 | -0.815 | 0.573 | 0.0758 | 0.505 | -0.142 | -0.0126 |
| ACTAGCAGGCCAAGGGTCACACAAGATTAGTCCG | 3.44 | 3.18 | 0.449 | 3.38 | -0.147 | 4.88 | 8.73 | 6.99 | 6.3 | 7.72 | 1.49 | 4.04 | -0.112 | -0.266 | 1.49 | 3.56 | 0.101 | 4.6 | 0.267 | 3.76 |
| TCGAATAGGTTAGGGGCATTCAGAATGGCGTCGA | 0.35 | 0.807 | -0.0676 | 1.26 | 0.0688 | 1.49 | 0.443 | 2.13 | 2.93 | 2.56 | 1.9 | 0.68 | -0.275 | -0.57 | 0.452 | 0.695 | 0.0158 | 0.806 | 0.0673 | 1.5 |
| ATCTCTAGGTAAAAGTTCTGTGAATCCCGAGGAT | 0.0905 | 0.216 | 0.111 | -0.143 | 0.463 | 1.52 | 2.62 | 3.93 | 2.04 | 4.05 | 2.32 | 1.91 | 1.22 | 1.71 | 1.06 | 0.0852 | 0.034 | -0.0223 | 0.566 | 0.232 |
| GGAACGAGGGCATAGTTGATAGCATCTGTCGACG | 0.364 | 0.0828 | -0.66 | 0.126 | -0.441 | 2.33 | 3.64 | 5 | 2.9 | 4.54 | 2.46 | 2.41 | -0.0516 | -0.265 | 0.109 | 0.17 | -0.0429 | 0.19 | -0.571 | 1.39 |
| ATATGTAGGTTATCGGGTCATCCAGTTTGCGCAT | 3.4 | 3.29 | 1.73 | 3.26 | 1.22 | 5.15 | 7.35 | 6.27 | 3.9 | 5.79 | 7.5 | 7.73 | 3.61 | 3.11 | 3.09 | 3.98 | 5.45 | 4.35 | 1.79 | 2.96 |
| CGTCCAAGGTCAAGATCAGTGAAAGAGACTCGAA | 6.95 | 4.97 | 0.248 | 3.85 | 0.6 | 5.63 | 4.78 | 5.2 | 1.46 | 3.58 | 3.03 | 3.31 | 0.858 | 0.353 | 2.49 | 3.3 | 0.349 | 3.99 | 1.69 | 5.14 |
